Consider 40 compounds from PubChem BioAssay (Tox21).

The structures appear in SMILES notation. “And” between values parts separate entries of the source, which are not always exact repeats. Identical values can stand only once. Results filed as inconclusive are left out. Values without a mark were called inactive. The source made the active and inactive calls. Calls come from the whole dose curve; as a rule, active = well fitted cell-killing curve with a large enough effect in the repeat runs; inconclusive = weak or mixed curves, or effect the other way; inactive = flat fitted curve, though single readings scatter.
% is set by controls: 0 for no effect and ±100 for the full control effect; potency is the fitted concentration of half-maximal effect.

The nature of one experiment: cAMP Responsive Elements (CRE) small molecule antagonists, cell-based qHTS assay: qHTS cell viability counter screen (AID 2060913). Note: nearly all actives have a fitted effect of over 40% in size. The conditions noted are these: CRE-bla HEK293T viability, CellTiter-Glo luminescence, 5 h; series mostly up to 92.4 µM; viability change, negative = cytotoxic: at the top concentration. The essentials: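 Cytotoxicity read in the same wells as the CRE-bla HEK293T antagonist assay: after 3 h compound with 0.25 uM NKH477 final and 2 h beta-lactamase substrate, CellTiter-Glo luminescence measured.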
(In general: qHTS replaces the single test concentration by a dilution series.)
As to `CCOC(=O)C1=C(C)NC(C)=C(C(=O)OCC)C1c1ccccc1/C=C/C(=O)OC(C)(C)C`, the “viability change, negative = cytotoxic” value was -5.42% [at 42.5 µM].

Regarding `O=S(=O)(O)c1ccc(O)cc1`, the Potency entry is “inactive”.

On to `OCC(F)(F)F`, for which the “viability change, negative = cytotoxic” value was -2.3%.

Take `CC(=O)Nc1ccc(C(=O)CCl)cc1`: the Potency entry was “inactive”.

Consider `CCCCN(CCCC)CCC(O)c1cc2c(Cl)cc(Cl)cc2c2cc(C(F)(F)F)ccc12` (stereo not given), for which the “viability change, negative = cytotoxic” value was -3.76% [at 42.5 µM].

For the compound `CCOc1ccc2[nH]cc(C(=O)NCc3ccccc3)c(=O)c2n1`, the “viability change, negative = cytotoxic” value is -10.2%.

For `CCCCNc1ccc(NCCCC)c2c1C(=O)c1ccccc1C2=O`, the viability change, negative = cytotoxic is 6.2% [at 18.9 µM].

With `CCCC(=O)C(CC)Sc1ccoc1C` (stereo not given), the “viability change, negative = cytotoxic” value was 7.9%.

As for `COc1cc(O)cc(O)c1`, the “viability change, negative = cytotoxic” value was -2.35% [at 42.5 µM].

Consider `C=Cc1ccccn1`, for which the “viability change, negative = cytotoxic” value was 3.85%.

Consider `O=[N+]([O-])c1ccc(O)c2ncccc12`, for which the “viability change, negative = cytotoxic” value was 8.12% [at 42.5 µM].

As for `O=C(OCCOCCOC(=O)c1ccccc1)c1ccccc1`, the Potency entry was “inactive”.

Regarding `NCCc1ccc(O)c(O)c1`, the Potency result was “inactive”.

As to `CC(C)(O)CCCC1=CCC(C=O)CC1` (stereo not given), the “viability change, negative = cytotoxic” value was 5.94%.

With `CN(C)C(=S)SC(=S)N(C)C`, the Potency is 62.7 µM (active) and 3.2 µM (active).

As to `CC(=O)c1ccc(Cl)c(Cl)c1Cl`, the “viability change, negative = cytotoxic” value was 0.793%.

Regarding `CC1(C)CC(=O)CC(C)(C)N1`, the “viability change, negative = cytotoxic” value is -5.86%.

As to `COc1cccc(CCc2ccccc2OCC(CN(C)C)OC(=O)CCC(=O)O)c1` (stereo not given), the “viability change, negative = cytotoxic” value is -1.32% [at 42.5 µM].

Take `CCCCNC1CC(C)(C)NC(C)(C)C1`: the “viability change, negative = cytotoxic” value was 2.12%.

For `CC[Si](OC(C)=O)(OC(C)=O)OC(C)=O`, the Potency result was “inactive”.

Take `Oc1cc2c(cc1O)[C@H]1c3ccc(O)c(O)c3OC[C@@]1(O)C2`: the “viability change, negative = cytotoxic” value is 17.9%.

As to `O=C(O)CNC(=O)c1ccccc1I`, the “viability change, negative = cytotoxic” value is 4.94% [at 42.5 µM].

As for `O=C(O)c1cccc(-c2noc(-c3ccccc3F)n2)c1`, the Potency was 23.7 µM (active).

Turning to `CCC(=O)c1ccc(O)cc1`, the “viability change, negative = cytotoxic” value is 3.79% [at 42.5 µM].

Take `O=[N+]([O-])c1cccc(Cl)c1Cl`: the “viability change, negative = cytotoxic” value is 1.22%.

With `C=CC(C)(CCC=C(C)C)OC(=O)/C=C/c1ccccc1` (stereo not given), the “viability change, negative = cytotoxic” value was -11.8%.

With `CC(=O)NNC(C)=O`, the “viability change, negative = cytotoxic” value is 6.76%.

As to `O=c1cc[nH]c(=S)[nH]1`, the Potency result was “inactive”.

Regarding `O=C(CN1CCN(Cc2ccc3c(c2)OCO3)CC1)N1c2ccccc2Sc2ccccc21`, the “viability change, negative = cytotoxic” value is 2.38% [at 42.5 µM].

Consider `CC(C)=CCCC(C)CCO` (stereo not given), for which the Potency result was “inactive”.

With `CCCCCCOC(C)=O`, the Potency entry was “inactive”.

`COc1ccc2cc1Oc1cc3c(cc1OC)CC[N+](C)(C)[C@H]3Cc1ccc(cc1)Oc1c(OC)c(OC)cc3c1[C@@H](C2)[N+](C)(C)CC3`: the “viability change, negative = cytotoxic” value was -1.83% [at 42.5 µM].

Regarding `O=C(O)c1cccc(Cl)c1Cl`, the “viability change, negative = cytotoxic” value was -11.7%.

`CN1CCC(=C2c3ccccc3CCc3sccc32)CC1`: the “viability change, negative = cytotoxic” value is -3.56% [at 42.5 µM].

`NC(=O)Nc1ccccc1`: the “viability change, negative = cytotoxic” value is 1.16%.

Turning to `COC=O`, the viability change, negative = cytotoxic was -17.9% [at 8.39 µM].

Turning to `OCCSc1ccccc1`, the “viability change, negative = cytotoxic” value is -4.82%.

On to `COc1ccc(C(=O)c2ccc(OC)cc2O)c(O)c1`, for which the “viability change, negative = cytotoxic” value is 10.2%.

For the compound `O=C(NS(=O)(=O)/C=C/c1ccccc1)c1ccc(F)cc1Cl`, the “viability change, negative = cytotoxic” value is -0.101%.

Turning to `O=C(c1ccc(O)cc1)c1ccc(O)cc1O`, the Potency result is “inactive”.

A further experiment can be described thus: cAMP Responsive Elements (CRE) small molecule agonists, cell-based qHTS assay: qHTS cell viability counter screen (AID 2060914). Note: nearly all actives have a fitted effect of over 50% in size. To be noted: CRE-bla HEK293T viability, CellTiter-Glo luminescence, 5 h; series mostly up to 92.4 µM; activity change, negative = cytotoxicity: at the top concentration. The method, boiled down:
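HEK 293T CRE-bla; DMEM + 10% dialyzed FBS, 25 mM HEPES; 18 h pre-incubation; compound 3 h, 37 °C/5% CO2; CellTiter-Glo added after reporter read; luminescence after 30 min RT.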
For `CCOC(=O)C1=C(C)NC(C)=C(C(=O)OCC)C1c1ccccc1/C=C/C(=O)OC(C)(C)C`, the “activity change, negative = cytotoxicity” value is 2.9% [at 42.5 µM].

As for `O=S(=O)(O)c1ccc(O)cc1`, the Potency entry is “inactive”.

For `OCC(F)(F)F`, the “activity change, negative = cytotoxicity” value was 0.868%.

For `CC(=O)Nc1ccc(C(=O)CCl)cc1`, the Potency entry is “inactive”.

`CCCCN(CCCC)CCC(O)c1cc2c(Cl)cc(Cl)cc2c2cc(C(F)(F)F)ccc12` (stereo not given): the “activity change, negative = cytotoxicity” value was -17.9% [at 42.5 µM].

As to `CCOc1ccc2[nH]cc(C(=O)NCc3ccccc3)c(=O)c2n1`, the “activity change, negative = cytotoxicity” value is -2.82%.

Regarding `CCCCNc1ccc(NCCCC)c2c1C(=O)c1ccccc1C2=O`, the activity change, negative = cytotoxicity is -7.45% [at 18.9 µM].

Consider `CCCC(=O)C(CC)Sc1ccoc1C` (stereo not given), for which the “activity change, negative = cytotoxicity” value was -0.762%.

`COc1cc(O)cc(O)c1`: the “activity change, negative = cytotoxicity” value is -0.109% [at 42.5 µM].

As for `C=Cc1ccccn1`, the “activity change, negative = cytotoxicity” value was -7.13%.

In the case of `O=[N+]([O-])c1ccc(O)c2ncccc12`, the “activity change, negative = cytotoxicity” value was 7.77% [at 42.5 µM].

With `O=C(OCCOCCOC(=O)c1ccccc1)c1ccccc1`, the Potency entry is “inactive”.

Take `NCCc1ccc(O)c(O)c1`: the Potency result is “inactive”.

Regarding `CC(C)(O)CCCC1=CCC(C=O)CC1` (stereo not given), the “activity change, negative = cytotoxicity” value was -0.682%.

For `CN(C)C(=S)SC(=S)N(C)C`, the Potency result is “inactive”.

For `CC(=O)c1ccc(Cl)c(Cl)c1Cl`, the “activity change, negative = cytotoxicity” value is -4.46%.

Take `CC1(C)CC(=O)CC(C)(C)N1`: the “activity change, negative = cytotoxicity” value was -6.66%.

On to `COc1cccc(CCc2ccccc2OCC(CN(C)C)OC(=O)CCC(=O)O)c1` (stereo not given), for which the “activity change, negative = cytotoxicity” value was 2.53% [at 42.5 µM].

For `CCCCNC1CC(C)(C)NC(C)(C)C1`, the “activity change, negative = cytotoxicity” value was 1.11%.

With `CC[Si](OC(C)=O)(OC(C)=O)OC(C)=O`, the Potency result is “inactive”.

With `Oc1cc2c(cc1O)[C@H]1c3ccc(O)c(O)c3OC[C@@]1(O)C2`, the “activity change, negative = cytotoxicity” value is 13.2%.

In the case of `O=C(O)CNC(=O)c1ccccc1I`, the “activity change, negative = cytotoxicity” value was -3.72% [at 42.5 µM].

For `O=C(O)c1cccc(-c2noc(-c3ccccc3F)n2)c1`, the Potency is 21.1 µM (active).

For `CCC(=O)c1ccc(O)cc1`, the “activity change, negative = cytotoxicity” value is 0.458% [at 42.5 µM].

On to `O=[N+]([O-])c1cccc(Cl)c1Cl`, for which the “activity change, negative = cytotoxicity” value is 1.17%.

`C=CC(C)(CCC=C(C)C)OC(=O)/C=C/c1ccccc1` (stereo not given): the “activity change, negative = cytotoxicity” value is -1.29%.

Take `CC(=O)NNC(C)=O`: the “activity change, negative = cytotoxicity” value is 2.52%.

With `O=c1cc[nH]c(=S)[nH]1`, the Potency entry is “inactive”.

Take `O=C(CN1CCN(Cc2ccc3c(c2)OCO3)CC1)N1c2ccccc2Sc2ccccc21`: the “activity change, negative = cytotoxicity” value was 7.01% [at 42.5 µM].

With `CC(C)=CCCC(C)CCO` (stereo not given), the Potency result is “inactive”.

`CCCCCCOC(C)=O`: the Potency entry was “inactive”.

In the case of `COc1ccc2cc1Oc1cc3c(cc1OC)CC[N+](C)(C)[C@H]3Cc1ccc(cc1)Oc1c(OC)c(OC)cc3c1[C@@H](C2)[N+](C)(C)CC3`, the “activity change, negative = cytotoxicity” value was -3.38% [at 42.5 µM].

For `O=C(O)c1cccc(Cl)c1Cl`, the “activity change, negative = cytotoxicity” value is 1.05%.

Regarding `CN1CCC(=C2c3ccccc3CCc3sccc32)CC1`, the “activity change, negative = cytotoxicity” value was 5.86% [at 42.5 µM].

For `NC(=O)Nc1ccccc1`, the “activity change, negative = cytotoxicity” value was -3.51%.

Turning to `COC=O`, the activity change, negative = cytotoxicity is -1.81% [at 8.39 µM].

`OCCSc1ccccc1`: the “activity change, negative = cytotoxicity” value is -12.2%.

As for `COc1ccc(C(=O)c2ccc(OC)cc2O)c(O)c1`, the “activity change, negative = cytotoxicity” value was 7.08%.

Consider `O=C(NS(=O)(=O)/C=C/c1ccccc1)c1ccc(F)cc1Cl`, for which the “activity change, negative = cytotoxicity” value is 2.36%.

As to `O=C(c1ccc(O)cc1)c1ccc(O)cc1O`, the Potency result was “inactive”.
